Source: PubChem
RGS8-Gao = RGS8-Galphao binding modulators, primary screen, biochemical, multiplexed bead flow cytometry. 0.34% of 220,000 active. response (percent of control binding), % at 10 µM. AID 1423, 2008. actives lie on both sides. Guanine nucleotide-binding protein G(o) subunit alpha (Homo sapiens), P09471; in the data active = response below about 60% or above about 140%; inactive = in between;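 also: Galphao activated as the GDP aluminium fluoride complex binding bead-coupled RGS8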
Target sequence (P09471 whole entry, looked up): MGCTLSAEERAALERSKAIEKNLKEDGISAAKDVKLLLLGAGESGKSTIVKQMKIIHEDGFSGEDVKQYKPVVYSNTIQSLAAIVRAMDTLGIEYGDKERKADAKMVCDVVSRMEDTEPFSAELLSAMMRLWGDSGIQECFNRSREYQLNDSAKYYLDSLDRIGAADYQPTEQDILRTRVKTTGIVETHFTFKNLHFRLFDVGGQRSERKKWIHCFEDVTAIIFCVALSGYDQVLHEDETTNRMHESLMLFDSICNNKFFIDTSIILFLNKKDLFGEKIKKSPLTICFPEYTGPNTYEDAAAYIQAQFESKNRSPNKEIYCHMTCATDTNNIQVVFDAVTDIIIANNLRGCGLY
GSH fluor = compound fluorescence on glutathione beads, profiling panel, artefact control, biophysical, 488/530 nm, flow cytometry; fluorescence (KMESF) at 10 µM; 0.25% of 190,000 active; GSH beads flow cytometry, compound fluorescence 488/530 nm; stronger effect = higher value; in the data active = fluorescence above about 89;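 also: glutathione beads carrying GST-tagged Bcl family fusion proteins plus one bare bead set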
RGS7-Gao = RGS7-Galphao binding modulators, primary screen, biochemical, multiplexed bead flow cytometry. actives lie on both sides. binding response (% of control), % at 10 µM. 0.35% of 220,000 active. AID 1439, 2008. Guanine nucleotide-binding protein G(o) subunit alpha (Homo sapiens), P09471; in the data active = binding response below about 49% or above about 150%; inconclusive = no clear call, values can overlap the other calls; inactive = in between;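 also: fluorescent Galphao held in activated GDP-AlF4 state binding bead-coupled RGS7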
Avidin fluor = green autofluorescence of compounds with avidin beads – biophysical, 488/530 nm, flow cytometry, artefact control, profiling panel. compound fluorescence 488/530 nm; stronger effect = higher value. fluorescence (KMESF) at 10 µM. 0.38% of 220,000 active; in the data active = fluorescence above about 47
RGS16-Gao HTS = modulators of RGS16 binding to Galphao, primary screen, biochemical, human proteins, multiplexed bead flow cytometry. Regulator of G-protein signaling 16 (Homo sapiens) + Guanine nucleotide-binding protein …. bead-based flow cytometry RGS16-Galphao binding, fluorescence; actives lie on both sides. binding response (% of control), % at 10 µM. 0.38% of 220,000 active;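 also: Galphao activated by GDP with aluminum fluoride before binding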
Target sequence (O15492 whole entry, looked up): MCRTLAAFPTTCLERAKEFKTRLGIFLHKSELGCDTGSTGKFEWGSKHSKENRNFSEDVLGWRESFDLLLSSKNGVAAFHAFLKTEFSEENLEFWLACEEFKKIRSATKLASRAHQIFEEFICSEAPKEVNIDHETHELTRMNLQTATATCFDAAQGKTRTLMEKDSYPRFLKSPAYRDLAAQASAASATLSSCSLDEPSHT
Target sequence (P09471 whole entry, looked up): as the sequence (P09471 whole entry, looked up) above
RGS4-Gao reg = modulators of RGS4 binding to Galphao, primary screen, biochemical, multiplexed bead flow cytometry. 0.33% of 220,000 active. binding response (% of control), % at 10 µM. AID 1415, 2008. Guanine nucleotide-binding protein G(o) subunit alpha (Homo sapiens), P09471. actives lie on both sides; in the data active = binding response below about 49% or above about 150%; inactive = in between;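 also: fluorescent Galphao activated with aluminum fluoride binding bead-coupled RGS4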
RGS-Gao = modulators of RGS–Galpha-o binding, primary screen, biochemical, multiplexed beads, flow cytometry, RGS4/7/8/16/19; shares compounds with RGS16-Gao HTS; multiplexed bead flow cytometry; RGS4–Galpha-o binding response, % at 10 µM; 99% of 1,600 active; AID 1504, 2009;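 also: fluorescently labeled Galpha-o bound to GDP with aluminium fluoride binding biotinylated RGS beads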
Biotin-avidin = disruption of biotin probe capture by avidin, counter-screen for RGS protein interaction modulators, biochemical, flow cytometry, bead-based | shares compounds with RGS16-Gao HTS | 1,700 tested, under 10 active | inhibition, % at 10 µM | streptavidin beads, fluorescein-biotin binding;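 active = inhibition above 50%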;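 also: median green fluorescence of gated singlet beads compared with DMSO control wells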
RGS8-Gao confirm = RGS8-Galphao binding modulators, confirmation, biochemical, multiplexed bead flow cytometry, single concentration; 3% of 1,700 active; bead-based flow cytometry RGS8-Galphao binding, fluorescence; actives lie on both sides; shares compounds with RGS16-Gao HTS; binding response (% of control), % at 10 µM; AID 1836, 2009; in the data active = binding response below about 72% or above about 130%; inactive = in between;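 also: Galphao activated as GDP AlF4 complex before binding bead RGS8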
RGS7-Gao confirm = RGS7-Galphao binding modulators, confirmation, biochemical, multiplexed bead flow cytometry, single concentration; response (percent of control binding), % at 10 µM; shares compounds with RGS16-Gao HTS; bead-based flow cytometry RGS7-Galphao binding; actives lie on both sides; 7.8% of 1,700 active; in the data active = response below about 75% or above about 130%; inactive = in between;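 also: fluorescent Galphao activated with GDP and aluminum fluoride binding bead-coupled RGS7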
RGS16-Gao conf = modulators of RGS16-Galphao protein binding, confirmation, biochemical, single concentration, multiplexed bead flow cytometry | AID 1838, 2009 | bead-based flow cytometry; actives lie on both sides | response (% of control binding), % at 10 µM | 4% of 1,700 active | shares compounds with RGS16-Gao HTS; in the data active = response below about 74% or above about 130%; inactive = in between;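 also: Galphao activated as the GDP aluminium fluoride complex binding bead-coupled RGS16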
RGS4-Gao single = modulators of RGS4-Galphao protein binding, confirmation, biochemical, single concentration, multiplexed bead flow cytometry; shares compounds with RGS16-Gao HTS; actives lie on both sides; binding response (% of control), % at 10 µM; 4% of 1,700 active; AID 1840, 2009; in the data active = binding response below about 74% or above about 130%; inactive = in between
RGS19-Gao single = regulators of RGS19-Galphao binding, confirmation, biochemical, single point, multiplexed bead flow cytometry; shares compounds with RGS16-Gao HTS; response (percent of control binding), % at 10 µM; bead-based flow cytometry RGS19-Galphao binding; actives lie on both sides; 5% of 1,700 active; in the data active = response below about 50% or above about 160%; inactive = in between
A number is an active result; i = inactive; ? = inconclusive; nt = no result given; [ ] = another dose, or the depositor's remark. Sampled rows, rich in hits. Any-hit rate of the full collection: about 1.2%. Unless noted, no rule for the calls is given here.

SMILES	RGS8-Gao	GSH fluor	RGS7-Gao	Avidin fluor	RGS16-Gao HTS	RGS4-Gao reg	RGS-Gao	Biotin-avidin	RGS8-Gao confirm	RGS7-Gao confirm	RGS16-Gao conf	RGS4-Gao single	RGS19-Gao single
O=C(CNC(=O)C1COc2ccccc2O1)N/N=C/c1ccc(O)cc1O (stereo unspecified)	56.1	i	i	i	-1.7	i	61.8	i	i	i	i	i	i
CC(=O)Nc1ccc(NC(=S)Nc2ccccc2)cc1	nt	i	nt	nt	nt	nt	nt	i	i	i	i	i	i
Cc1ccc(Nc2nnc(SCC(=O)NCCN3C(=O)CSC3=O)s2)cc1C	i	i	i	i	i	i	nt	nt	nt	nt	nt	nt	nt
Cc1cc(NC(=O)CSc2ccc3ccccc3c2)no1	nt	i	nt	nt	nt	nt	nt	i	i	i	i	i	i
C=CCSC1=NC(N)=C(C#N)C2(CCCCC2)C1C(N)=O (stereo unspecified)	i	i	i	i	i	i	nt	nt	nt	nt	nt	nt	nt
CC(C)c1cccc(C(C)C)c1NC(=O)c1ccc(OCC(=O)NCc2ccccc2)cc1	i	i	i	i	i	i	nt	nt	nt	nt	nt	nt	nt
C=C1SC(=Nc2ccccc2Cl)N(C(=O)c2sc3ccccc3c2Cl)C1(C)C	9.4	nt	?	i	-13	-16	nt	i	i	i	i	i	i
CC(C)N1CCN(Cc2cccn2-c2nccs2)CC1CCO (stereo unspecified)	i	i	191.6[activator]	56	i	i	115.0	i	i	i	i	i	i
O=C(CSc1n[nH]c(-c2ccccc2O)n1)N1CCOCC1	i	i	i	i	i	i	nt	nt	nt	nt	nt	nt	nt
CCO[C@@H]1OC(C(=O)NC2CC2)=C[C@H](C2CC2)[C@H]1CCCO	i	nt	?	i	i	i	nt	nt	nt	nt	nt	nt	nt
CCOC(=O)C1CCN(c2nc3ccccc3n2CC(=O)c2ccccc2)CC1	i	i	i	i	i	i	nt	nt	nt	nt	nt	nt	nt
CC(NC(=O)Cc1cccs1)C(c1cccs1)N1CCOCC1 (stereo unspecified)	45.5	i	44.9	i	7.5	39.3	nt	i	i	i	i	i	i
CC1CCCC(NC(=O)CCCn2c(=O)[nH]c3cc(Cl)ccc3c2=O)C1C (stereo unspecified)	i	i	176[activator]	100	204[activator]	212[activator]	nt	i	i	i	i	i	i
COCCCNC(=O)CSc1ccc(Cl)cc1	i	i	i	i	i	i	nt	nt	nt	nt	nt	nt	nt
O=[N+]([O-])c1ccccc1OCCOc1ccccc1[N+](=O)[O-]	i	nt	?	i	i	i	nt	nt	nt	nt	nt	nt	nt
Cc1cc(C)cc(NC(=O)C2(c3cccs3)CCOCC2)c1	i	i	i	i	i	i	nt	nt	nt	nt	nt	nt	nt
O=C(Cc1ccccc1)Nn1c(O)c(/C=C2\C=Nc3ccccc32)sc1=S	i	i	i	i	262.2[activator]	i	98.8	i	i	i	i	i	i
Cc1noc(C)c1S(=O)(=O)NC1CCN(Cc2ccccc2)CC1	i	i	i	i	183[activator]	i	108	nt	nt	nt	nt	nt	nt
O=C(CN1C(=O)COc2ccc(S(=O)(=O)N3CCOCC3)cc21)NCc1ccccn1	i	nt	?	i	i	i	nt	nt	nt	nt	nt	nt	nt
CN(C)c1cccc(C(=O)Nc2cc(C(F)(F)F)ccc2-n2cnc3ccccc32)c1	i	i	i	i	197[activator]	i	106	i	i	i	i	i	i
COc1ccc(CNC(=O)c2c(F)c(F)c(F)c(F)c2F)cc1	58.1	i	i	i	i	i	93.2	i	i	i	i	i	i
CCOc1ncccc1C(=O)Nc1nc(SC)ns1	i	i	?	i	i	i	nt	nt	nt	nt	nt	nt	nt
Cc1cc(C)c2c(=O)n(CC(=O)Nc3ccc(Cl)cc3)sc2n1	i	nt	?	i	12.0	i	101.5	i	68.3	i	14.8	i	16.9
COc1ccc(OCCN(C)Cc2ccccc2)cc1	i	i	i	i	i	i	nt	nt	nt	nt	nt	nt	nt
c1ccc(-c2nc3ccccc3[nH]2)nc1	154[activator]	i	158[activator]	i	i	170[activator]	nt	i	i	i	i	i	i
SMILES	RGS8-Gao	GSH fluor	RGS7-Gao	Avidin fluor	RGS16-Gao HTS	RGS4-Gao reg	RGS-Gao	Biotin-avidin	RGS8-Gao confirm	RGS7-Gao confirm	RGS16-Gao conf	RGS4-Gao single	RGS19-Gao single
COc1cccc(CN2CCN(Cc3ccc4c(NC(C)=O)cccc4n3)CC2CCO)c1 (stereo unspecified)	i	i	i	i	i	i	nt	nt	nt	nt	nt	nt	nt
c1ccc(-c2ccc(-c3nccc4ccccc34)[nH]2)cc1	i	nt	?	i	i	i	nt	nt	nt	nt	nt	nt	nt
CCCn1c(N)c(C(=O)CSc2nc3ccccc3c(=O)n2Cc2ccccc2)c(=O)[nH]c1=O	i	i	157.6[activator]	64	i	226.7[activator]	nt	i	i	65.2	i	i	48.2
O=S(=O)(c1ccc(F)cc1)N1CCC(N2CCCC2)CC1	i	i	162.9[activator]	88	i	i	107.3	nt	nt	nt	nt	nt	nt
CCN1CCN(Cc2cc(=O)oc3ccc(Cl)cc23)CC1	144[activator]	i	i	i	i	i	108	i	i	i	i	i	i
O=C(NCCNC(=O)C1CC2CCC1C2)C1CC2CCC1C2 (stereo unspecified)	i	i	186[activator]	229	i	i	123	i	i	i	i	i	i
O=C(CN1C(=O)c2ccccc2C1=O)N1CCN(C2c3ccccc3-c3ccccc32)CC1	i	i	i	i	i	i	nt	nt	nt	nt	nt	nt	nt
Cc1cc(C)c2[nH]c(O)c(N=NC3=NC(=O)CS3)c2c1	i	nt	?	124	270[activator]	283[activator]	nt	i	i	i	i	i	i
